Most compounds without a hit are left out; they make up all but 1.6% or so of the library.
F-actin modifier = modifiers of F-actin cytoskeleton organization, primary screen, imaging, HUVEC, phalloidin staining, high-content imaging | HUVEC TNFa F-actin phalloidin imaging | inhibition, % at 2 µM | 91,000 tested, 0.18% active | AID 836, 2007;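 active means inhibition above the batch mean plus 3 SD and confirmed as a hit by visual image inspection, cut at about 30% in these data, passing the limit was not always enough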
Phagocytosis inh = inhibitors of macrophage phagocytosis, primary screen, imaging, J774A.1 cells, IgG beads | J774A.1 macrophage IgG-bead phagocytosis | inhibition, % at 5 µM | 110,000 tested, 0.07% active;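 active means inhibition above the mean of the plate negative controls plus 5 SD, cut at about 13% in these data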;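 further: phagocytic index as fraction of beads internalized from green versus red external bead signal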
Insulin prom inh = inhibitors of insulin promoter-driven GFP, primary screen, imaging, TRM-6 cells (human fetal islet line), eGFP reporter, cell count. 130,000 tested, 0.9% active. inhibition, % at 2 µM. reporter expression induced with tamoxifen;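 active means inhibition above the mean plus 3 SD, with well images judged a real hit on visual review, cut at about 60% in these data, passing the limit was not always enough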
HUVEC tox TNFa = cytotoxicity in TNFa-stimulated HUVEC, primary screen, cytotoxicity control for VCAM1 expression modulator project, imaging, Hoechst nuclei count | 93,000 tested, 0.17% active | cell count reduction, % at 2 µM | HUVEC TNFalpha-stimulated, Hoechst cell count | AID 848, 2007;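 active means cell count reduction exceeding the screen mean by over 5 SD, scaled to untreated wells per plate, cut at about 78% in these data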;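 further: cells counted after 24 h of TNF alpha exposure following the 1 h pretreatment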
VCAM1 TNFa inh = inhibitors of TNFa-induced VCAM1 expression, primary screen, imaging, HUVEC, TNFa stimulus, immunofluorescence; HUVEC TNFa-induced VCAM-1 immunofluorescence, high-content imaging; inhibition, % at 2 µM; 95,000 tested, 0.48% active; AID 802, 2007;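 active means inhibition above the batch mean plus 3 SD, with images confirmed as a hit by eye, cut at about 37% in these data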
E-sel TNF inh = E-selectin induction blockers in HUVEC – imaging, immunofluorescence, high content, primary screen. HUVEC TNFa-induced E-selectin immunofluorescence. AID 1246, 2008. 120,000 tested, 0.71% active. inhibition, % at 2 µM;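 active means inhibition above the batch mean plus 3 SD, and confirmed as a hit on visual image review, cut at about 43% in these data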
A number is an active result.

For COCCN(C(=O)CCCC(=O)Nc1ccccn1)C(C(=O)NC1CCCC1)c1ccc(C)cc1 (centres undefined) the results were F-actin modifier inactive, Phagocytosis inh inactive, HUVEC tox TNFa inactive and VCAM1 TNFa inh inactive.
CCc1nnc(NC(=O)CSc2nnc(-c3ccc(OC)cc3)n2C)s1 was read as F-actin modifier inactive, Phagocytosis inh inactive, Insulin prom inh inactive, HUVEC tox TNFa inactive, VCAM1 TNFa inh inactive and E-sel TNF inh inactive.
O=C(Nc1ccc2c(c1)C(=O)NC2=O)c1ccc2ncsc2c1 was read as Insulin prom inh inactive.
For CCc1nnc(NC(=O)CSc2nnc(Cc3cc(=O)[nH]c(=O)[nH]3)n2-c2ccc(OC)cc2)s1 the results were Insulin prom inh 78 and E-sel TNF inh inactive.
For O=C(NCc1cccs1)c1nc2c(nnn2Cc2ccccc2Cl)c(=O)[nH]1 the results were F-actin modifier inactive, Insulin prom inh inactive, HUVEC tox TNFa inactive and VCAM1 TNFa inh 54.
For CCOCCCNC(=O)Cc1c(C(=O)O)[nH]c2ccc(Cl)cc12 the results were F-actin modifier inactive, HUVEC tox TNFa inactive and VCAM1 TNFa inh inactive.
O=C(CSc1ccccn1)N/N=C/c1ccccc1[N+](=O)[O-] was read as Phagocytosis inh inactive and E-sel TNF inh 62.3.
`CCCC1CCC(=C(C#N)C(N)=O)CC1` (centres undefined) gave Phagocytosis inh inactive, Insulin prom inh inactive and E-sel TNF inh inactive.
`CC(NCc1ccc2c(c1)OCO2)C(=O)NC1CCCc2ccccc21` (centres undefined) gave F-actin modifier inactive, Insulin prom inh inactive, HUVEC tox TNFa 95 and E-sel TNF inh inactive.
CCc1nnc(NC(=O)CSc2nnc(COc3ccccc3C)o2)s1 was read as F-actin modifier inactive, Phagocytosis inh inactive, Insulin prom inh inactive, HUVEC tox TNFa inactive and VCAM1 TNFa inh inactive.
Screening O=c1oc(-c2cccs2)nc2sc3c(c12)CCCC3 returned F-actin modifier inactive, Phagocytosis inh inactive, Insulin prom inh 68, HUVEC tox TNFa inactive, VCAM1 TNFa inh inactive and E-sel TNF inh inactive.
Screening CC(=O)OC(C(=O)NCc1ccco1)c1ccncc1 (centres undefined) returned F-actin modifier inactive, Phagocytosis inh inactive, Insulin prom inh inactive, HUVEC tox TNFa inactive, VCAM1 TNFa inh inactive and E-sel TNF inh inactive.
Screening COCCCNC(=O)c1cn(C)c(=O)c2cc(OC)c(OC)cc12 returned F-actin modifier inactive, Phagocytosis inh inactive, HUVEC tox TNFa 100 and VCAM1 TNFa inh inconclusive.
For COc1ccc(CN2C(=O)c3ccccc3C(/C=N\OCc3ccc(F)cc3)C2=O)cc1 (centres undefined) the results were F-actin modifier inactive, Insulin prom inh inactive, HUVEC tox TNFa inactive, VCAM1 TNFa inh inactive and E-sel TNF inh inactive.
For COc1ccc(C2=NO[C@@H]3C(=O)N(c4c(C)cccc4C)C(=O)[C@H]23)cc1OC the results were F-actin modifier inactive, Phagocytosis inh inactive, HUVEC tox TNFa inactive, VCAM1 TNFa inh inactive and E-sel TNF inh inactive.
Screening Cn1c(C(=O)c2ccccc2[N+](=O)[O-])nc2ccccc21 returned Insulin prom inh 80 and E-sel TNF inh inactive.
Screening CCn1nc(C(=O)OC(C(=O)c2c[nH]c3ccccc23)c2ccccc2)c2ccccc2c1=O (centres undefined) returned F-actin modifier inactive, Phagocytosis inh inactive, Insulin prom inh inactive, HUVEC tox TNFa inactive, VCAM1 TNFa inh inactive and E-sel TNF inh inactive.
For COc1ccc(CCc2nc(C)ccc2O)cc1 the results were F-actin modifier inactive, Phagocytosis inh inactive, Insulin prom inh 89, HUVEC tox TNFa inactive, VCAM1 TNFa inh inactive and E-sel TNF inh inactive.
COc1ccc(N=c2oc3ccc(OC)cc3cc2-c2nc3ccccc3[nH]2)cc1 was read as F-actin modifier inactive, Phagocytosis inh inactive, Insulin prom inh inactive, HUVEC tox TNFa inactive, VCAM1 TNFa inh 50 and E-sel TNF inh inactive.
For O=C1C(=O)N(CC2CCCO2)C(c2ccco2)/C1=C(/O)c1ccc(F)cc1 (centres undefined) the results were Insulin prom inh inactive.
CCc1cc(C)c(O)c(CC)n1 was read as F-actin modifier inactive, Phagocytosis inh inactive, Insulin prom inh inactive, HUVEC tox TNFa inactive, VCAM1 TNFa inh inactive and E-sel TNF inh inactive.
For Cc1[nH]n2c(=O)c3c(nc2c1-c1ccc(Cl)cc1)CCC3 the results were Phagocytosis inh inactive, Insulin prom inh inactive and E-sel TNF inh inactive.
